Out of some 68,000 compounds screened, about 2,700 (4%) showed an effect of 50% or more. For the sample, strong results were picked, then their nearest neighbours and some compounds at random.
Test system: Plasmodium berghei
Assay: Screen against P. berghei liver stage (PbLuc), transformed with Luciferase, at 2uM
Type: functional, HepG2
Conditions: tested at 2 uM

Compound | INHIBITION
COc1cccc(S(=O)(=O)Cc2cc(C)on2)c1 | 57.59%
CCCOc1cc(C)ccc1NC(=O)N(C)C | -59.32%
Cc1ccc(-c2cc(CN3CCCC(Cn4cncn4)C3)on2)cc1 (stereo not given) | -23.18%
Cc1cc(C)c2c(c1)C(CC(=O)O)C(=O)N2 (stereo not given) | 52.38%
O=C(NC[C@H]1Cn2c(-c3ccccc3)cnc2CO1)C1CC1 | 35.6%
Cc1cc(C)nc(C2CCCN2C(=O)c2cnccn2)n1 (stereo not given) | -48.89%
CCOC(=O)c1cc2n(n1)CCCO2 | 4.95%
Cn1cc(C(=O)O)c(-c2ccc(F)cc2F)n1 | 31.51%
CCc1nc(CN2CCCC2c2c(C)nn(C)c2OC)no1 (stereo not given) | 23.94%
COc1cccc(CN2CCCC2c2ccc[nH]2)c1 (stereo not given) | 68.02%
O=C(CN1CCCc2sccc2C1=O)NC1CCc2nccn2C1 (stereo not given) | -4.89%
CCn1nc(C)c2c1cnn2CCNS(C)(=O)=O | 15.46%
Cc1cc(CN2CCc3nc(C(C)C)nc(O)c3CC2)c(C)s1 | 23.7%
c1cnc(-c2noc(C3CN(Cc4ccsc4)C3)n2)cn1 | 5.39%
CCOc1ccc(NC2CCN(C3CC3)C2=O)cn1 (stereo not given) | -13.8%
CC(NC(=O)Nc1cccnc1N1CCOCC1)c1ccncc1 (stereo not given) | 0.45%
O=C(c1ccsc1)N1CCO[C@@H]2CN(Cc3nccs3)C[C@@H]2C1 | 41.28%
CCN1CCC(NC(=O)CN2CCCC2Cn2nc(C)nc2C)CC1 (stereo not given) | -2.82%
CCS(=O)(=O)N1CCC(c2cc3n(n2)[C@@H](C(F)(F)F)C[C@@H](C)N3)CC1 | -22.38%
O=C(NCc1ccccc1OCC1CC1)C1CCOC1 (stereo not given) | 14.82%
CCn1cc(S(=O)(=O)Nc2nc3c(s2)CCCC3)cn1 | 23.02%
c1cc(CN2CCCN(c3ccc4cc[nH]c4n3)CC2)ccn1 | 45.82%
O=C(c1cncs1)N1CCC(Cc2cnc3[nH]ccc3c2)CC1 | -11.64%
Cc1cc(NS(=O)(=O)c2ccc(Cl)s2)ccc1-n1cccc1C(=O)O | 31.15%
Cc1c(C2CCCN(C(=O)c3cccnc3)C2)n2c(nc1=O)CCC2 (stereo not given) | -16%
CCc1noc(C2CCN(C(=O)CCn3nc(C)cc3C)CC2)n1 | 12.3%
O=C(O)C1(n2ccc(-c3ccco3)n2)CCN(Cc2cccnc2)CC1 | -30.35%
CCc1noc(CS(=O)(=O)C(C)c2nc(C3CC3)no2)n1 (stereo not given) | 57.16%
O=C(NCC1CC1)[C@@H]1CCO[C@@H]2CCN(Cc3ccsc3)C[C@H]21 | 28.38%
O=C1CCCN1CCCNCc1cc(O)c2cccc(F)c2n1 | 53.12%

From ChEMBL document CHEMBL4513216, “Probing the Open Global Health Chemical Diversity Library for Multistage-Active Starting Points for Next-Generation Antimalarials” (ACS Infect Dis, 2020)
